Reference: PubChem BioAssay (NCATS)
Results filed as inconclusive are left out. Activity calls are given as the source filed them. Calls come from the whole dose curve; as a rule, active = well fitted curve in the direction sought with a large enough effect; inconclusive = small, poorly fitted or top-dose-only effect, or another doubt; inactive = no such curve, though single readings can be large; an effect the other way counts as inactive or inconclusive.

How the values were obtained:
[1] = qHTS of pediatric cancer cell lines to identify multiple opportunities for drug repurposing: Primary screen for NB-EBc1 cells (AID 1347095)
Procedure, shortened: (§1)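 Plated cells (500-1,000 per well, growth media) were allowed to settle for 5 hours, treated with compound dilutions for 48 hours, then lysed with CellTiter-Glo for 15 min at room temperature before luminescence reading.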

[2] = qHTS of pediatric cancer cell lines to identify multiple opportunities for drug repurposing: Primary screen for U-2 OS cells (AID 1347096); note: nearly all actives have a fitted effect of over 50% in size
Procedure, shortened: (§2)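 Cells (500-1,000/well) rested 5 h, then received compounds for 48 h; metabolically active cells were measured by CellTiter-Glo luminescence. Final concentrations spanned up to 46 µM (MIPE, 11-point) or 0.59 nM-46 µM (NPC, 8-point) in primary screens, 11-point in follow-ups.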

[3] = qHTS of pediatric cancer cell lines to identify multiple opportunities for drug repurposing: Primary screen for Saos-2 cells (AID 1347097); note: nearly all actives have a fitted effect of over 40% in size
Procedure, shortened: as §1

[4] = qHTS of pediatric cancer cell lines to identify multiple opportunities for drug repurposing: Primary screen for SK-N-SH cells (AID 1347098);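 note: DMSO served as neutral control and bortezomib at 2.3 µM as positive control; nearly all actives have a fitted effect of over 65% in size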
Procedure, shortened: as §2

[5] = qHTS of pediatric cancer cell lines to identify multiple opportunities for drug repurposing: Primary screen for NB1643 cells (AID 1347099); note: nearly all actives have a fitted effect of over 50% in size
Procedure, shortened: as §1

[6] = qHTS of pediatric cancer cell lines to identify multiple opportunities for drug repurposing: Primary screen for LAN-5 cells (AID 1347100)
Procedure, shortened: as §2

[7] = qHTS of pediatric cancer cell lines to identify multiple opportunities for drug repurposing: Primary screen for BT-12 cells (AID 1347101); note: nearly all actives have a fitted effect of over 25% in size
Procedure, shortened: as §2

[8] = qHTS of pediatric cancer cell lines to identify multiple opportunities for drug repurposing: Primary screen for Rh18 cells (AID 1347102); note: nearly all actives have a fitted effect of over 65% in size
Procedure, shortened: as §2

[9] = qHTS of pediatric cancer cell lines to identify multiple opportunities for drug repurposing: Primary screen for OHS-50 cells (AID 1347103); note: nearly all actives have a fitted effect of over 40% in size
Procedure, shortened: as §2

[10] = qHTS of pediatric cancer cell lines to identify multiple opportunities for drug repurposing: Primary screen for RD cells (AID 1347104); note: nearly all actives have a fitted effect of over 55% in size
Procedure, shortened: as §1

[11] = qHTS of pediatric cancer cell lines to identify multiple opportunities for drug repurposing: Primary screen for MG 63 (6-TG R) cells (AID 1347105); note: nearly all actives have a fitted effect of over 50% in size
Procedure, shortened: as §1

[12] = qHTS of pediatric cancer cell lines to identify multiple opportunities for drug repurposing: Primary screen for control Hh wild type fibroblast cells (AID 1347106);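 note: series mostly up to about 46 µM; a drop in luminescence marks cytotoxicity and a rise apparent proliferation; nearly all actives have a fitted effect of over 55% in size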
Procedure, shortened: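 Cells (500-1,000/well) in growth media were settled 5 h at 37 degrees C, then given compounds for 48 h. Viability was read as CellTiter-Glo luminescence. Primary runs used MIPE at 11 points (0.78 nM-46 µM) and NPC at 8 points (0.59 nM-46 µM); follow-ups used 11 points.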

[13] = qHTS of pediatric cancer cell lines to identify multiple opportunities for drug repurposing: Primary screen for Rh30 cells (AID 1347107); note: series mostly up to about 46 µM; nearly all actives have a fitted effect of over 75% in size
Procedure, shortened: as §2

[14] = qHTS of pediatric cancer cell lines to identify multiple opportunities for drug repurposing: Primary screen for Rh41 cells (AID 1347108);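 note: series mostly up to about 46 µM; luminescence drop marks cytotoxic hits; nearly all actives have a fitted effect of over 70% in size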
Procedure, shortened: as §1

Measured: Potency

CN1CC(=O)N/C1=N/C(=O)Nc1cccc(Cl)c1
inactive: all assays above

Nc1ccc(O)c(C(=O)O)c1
inactive: all assays above

C[N+]1(C)[C@@H]2CC(OC(=O)[C@H](CO)c3ccccc3)C[C@H]1[C@@H]1O[C@@H]12 (stereo not given in full)
inactive: all assays above

Nc1c(CC(=O)O)cccc1C(=O)c1ccc(Br)cc1
inactive: all assays above

CCC1C(=O)OCC1Cc1cncn1C (stereo not given)
inactive: all assays above

CCCCCCCCCCCCOCCO
inactive: all assays above

O=C(O)Cc1ccc(-c2ccccc2)cc1
inactive: all assays above

Cc1ccc(O)c(-n2nc3ccccc3n2)c1
inactive: all assays above

Cc1c(N)c(=O)n(-c2ccccc2)n1C
inactive: all assays above

O=C(CCN1CCN(CCO)CC1)N1c2ccccc2Sc2ccc(C(F)(F)F)cc21
inactive: all assays above

O=C(/C=C/c1ccccc1)NCCO
inactive: all assays above

C=CCCCCCCCCC(=O)O
inactive: all assays above

COc1ccnc2c1CCCCC2S(=O)c1nc2ccccc2[nH]1 (stereo not given)
inactive: all assays above

COc1cc2c3cc1Oc1cc(ccc1O)C[C@@H]1c4c(cc(OC)c(O)c4Oc4ccc(cc4)C[C@@H]3N(C)CC2)CC[N+]1(C)C
inactive: all assays above

O=C(O)/C=C\C(=O)O
inactive: all assays above

CCCCCCCCCCCCCCCCCC(=O)O
inactive: all assays above

O=C(Nc1ccc(C(=O)O)c(O)c1)c1ccccc1
inactive: all assays above

C/C(=N\O)c1ccc(OCC(=O)N2CCCCC2)cc1
inactive: all assays above

CN(C)[C@@H]1C(=O)C(C(=O)NCN2CCCC2)=C(O)[C@@]2(O)C(=O)C3=C(O)c4c(O)cccc4[C@@](C)(O)C3C[C@@H]12 (stereo not given in full)
inactive: all assays above

O=C(O)c1ccccc1Nc1cccc(C(F)(F)F)c1
inactive: all assays above

CO[C@@]1(NC(=O)Cc2cccs2)C(=O)N2C(C(=O)O)=C(COC(N)=O)CS[C@@H]21
inactive: all assays above

CCCCCCCCCCCC(=O)[O][Sn]([CH2]CCC)([CH2]CCC)[O]C(=O)CCCCCCCCCCC
inactive: all assays above

O=C(O)Cc1ccc2c(c1)C(=O)c1ccccc1CO2
inactive: all assays above

CC1(C)S[C@@H]2[C@H](NC(=O)[C@H](N)c3ccccc3)C(=O)N2[C@H]1C(=O)O
inactive: all assays above

O=C(OCc1ccccc1)c1ccccc1
inactive: all assays above

Nc1ccc(C(=O)O)c(O)c1
inactive: all assays above

CC(=O)c1ccc(OCC(=O)N2CCCCC2)cc1
inactive: all assays above

CNC(=O)c1c(I)c(NC(=O)CCCCC(=O)Nc2c(I)c(C(=O)O)c(I)c(C(=O)NC)c2I)c(I)c(C(=O)O)c1I
inactive: all assays above

Cc1ccc2c(n1)Oc1ccc(C(C)C(=O)OCC(=O)N(C)C)cc1C2 (stereo not given)
not listed: [3]
inactive: all other assays above

CN1CCN(c2cc3c(nn2)Oc2ccccc2N3C)CC1
not listed: [9]
inactive: all other assays above

N=C(N)N
inactive: all assays above

O=C(O)c1cc(O)c(O)c(O)c1
not listed: [3]
inactive: all other assays above

CCCOC(=O)c1ccc(O)cc1
not listed: [3] | [9]
inactive: all other assays above

CC(N)C(=O)OC(C)(C)Cc1ccc(Cl)cc1 (stereo not given)
not listed: [9]
inactive: all other assays above
